Results: PubChem BioAssay AID1892 (NMMLSC, 2009)
Among all 5,900 compounds or so, about 140 (2.4%) were called active. Rule as the data show it: active = binding response below about 16% or above about 210%; inactive = in between. Many of the other results were omitted from the sample, so actives are more common in it than they were.

What follows are compounds tested against Mitogen-activated protein kinase kinase kinase 2 (Homo sapiens) (UniProt Q9Y2U5) (assay: modulators of MEK5 binding to wildtype MEKK2, confirmation, biochemical, single concentration, multiplex bead flow cytometry (AID 1892)). Conditions: Alexa488-MEK5 binding to MEKK2 WT, at 10 µM, actives lie on both sides.

| Structure (SMILES) | binding response (% of control) |
| --- | --- |
| CN(c1ccccc1)c1ccc(/C=c2\s/c(=C(/C#N)C(=O)C(C)(C)C)n(Cc3ccco3)c2=O)cc1 | 73% (inactive) |
| CCOC(=O)c1c(-c2ccccc2)csc1NC(=S)NC(=O)c1ccccc1 | 102% (inactive) |
| O=C(NCCCN1CCCCCC1)c1ccc(N2CCCC2=O)cc1 | 156% (inactive) |
| CN(C)CCCNC(=S)N1CCN(c2nc(-c3ccccc3)cs2)CC1 | 108% (inactive) |
| CCc1ccc2nc(Nc3ncc(C(C)=O)c(C)n3)nc(C)c2c1 | 103% (inactive) |
| COc1cc(NC(=S)NCc2ccco2)c(OC)cc1Cl | 108% (inactive) |
| Cn1c(C(=O)NCCCN2CCCCC2)cc2sccc21 | 119% (inactive) |
| O=C1NCC(=O)N(Cc2ccccc2)/C1=C/c1ccccc1 | 75% (inactive) |
| O=C(OCC1O[C@@H](OC(=O)c2cc(O)c(O)c(O)c2)[C@@H](OC(=O)c2cc(O)c(O)c(O)c2)[C@@H](OC(=O)c2cc(O)c(O)c(O)c2)[C@@H]1OC(=O)c1cc(O)c(O)c(O)c1)c1cc(O)c(O)c(O)c1 (some centres not stated) | -1% [inhibitor] (active) |
| COc1ccc(S(=O)(=O)N2CN(CCc3ccc(OC)c(OC)c3)c3nc4ccccc4nc32)cc1 | 96% (inactive) |
| CCn1c(NC(=O)c2ccccc2)c(-c2cccs2)c(=O)c2ccccc21 | 102% (inactive) |
| COc1cccc(/C=N\NC(=O)C2=NNC(=O)C2C)c1O (configuration not stated) | 100% (inactive) |
| CN(Cc1ccccc1)CC(O)COc1ccc(CNCc2cc3ccccc3s2)cc1 (configuration not stated) | 129% (inactive) |
| CN(C)CCCN(C(=O)COc1ccccc1)c1nc2c(Cl)cccc2s1 | 133% (inactive) |
| CCN(CC)CCC(c1ccc2c(c1)OCO2)c1c(OC)cc(OC)c2c(-c3ccccc3)cc(=O)oc12 (configuration not stated) | 134% (inactive) |
| CCCCCCCCCCOC(=O)Cn1c(COc2cccc(OC)c2)[n+](C)c2ccccc21 | 257% (active) |
| COc1ccc(C(=O)C[n+]2ccc(C)cc2)cc1 | 104% (inactive) |
| FC(F)(F)c1cccc(N/N=C/c2ccccc2)c1 | 151% (inactive) |
| COc1ccc(C2CC(=O)Nc3cc(C)c(C)cc32)c(OC)c1OC (configuration not stated) | 101% (inactive) |
| CCOC(=O)N1CCN(CC(=O)n2c(C)c(C)c3ccccc32)CC1 | 93% (inactive) |
| CN(C)CCCNC(=O)/C=C/c1ccc(OCc2c(F)cccc2Cl)cc1 | 150% (inactive) |
| Cn1c(=NC(=O)CSCC(=O)N2CCOCC2)sc2ccccc21 | 90% (inactive) |
| C=CCn1c(=S)sc2c(=O)[nH]c(C)nc21 | 106% (inactive) |

| Structure (SMILES) | binding response (% of control) |
| --- | --- |
| CCOc1ccc(NC(=O)Nc2cc(C)ccc2OC)cc1 | 106% (inactive) |
| CCn1cc(CN2CCC(C(=O)Nc3cccc(-c4cccc(Cl)c4)c3)CC2)cn1 | 182% (inactive) |
| O=C1Nc2ccc(Br)cc2/C1=N/N=C/C1=C(N2CCOCC2)C(=C\c2ccccc2)/CC1 | 47% (inactive) |
| CCC(=C/c1sc2ccc3ccccc3c2[n+]1C)/C=C1\Sc2ccc3ccccc3c2N1C | 13% [inhibitor] (active) |
| COc1ccc(SC[C@H](Cc2ccccc2)N2CCN(CCc3ccccc3)CCC2=O)cc1 | 129% (inactive) |
| CCOC(=O)CN(C)S(=O)(=O)c1ccc(-c2cc(C(=O)OC)sc2C(F)(F)F)cc1 | 101% (inactive) |
| COc1ccc(N2CCN(Cc3nnc(-c4ccccc4)o3)CC2)cc1 | 94% (inactive) |
| COc1ccc(C(=O)NCC(=O)N/N=C/c2ccc([N+](=O)[O-])o2)cc1OC | 92% (inactive) |
| C=C(C)C1CC=C(C)/C(=N\NC(=O)CNc2ccccc2OC)C1 (configuration not stated) | 107% (inactive) |
| COc1ccc(C2CC(c3cccs3)=NN2c2nc(C)c(C(C)=O)s2)cc1OC (configuration not stated) | 82% (inactive) |
| CC(C)CC(=O)N1CCN(Cc2ccccc2Br)CC1 | 105% (inactive) |
| C/C(=N\NC(=O)CNC(=O)C(c1ccccc1)c1ccccc1)c1ccc(C)cc1 | 106% (inactive) |
| N/C(=N\OS(=O)(=O)c1cccc([N+](=O)[O-])c1)c1ccncc1 | 103% (inactive) |
| Cc1c(S(=O)(=O)NCc2ccccc2)c(=O)n(C)c(=O)n1C | 102% (inactive) |
| COc1cc(-c2nnc(Cn3cc(C(F)(F)F)ccc3=O)o2)cc(OC)c1OC | 103% (inactive) |
| Cc1cc(C)nc(-n2ncc3c2CC(c2ccc(C(C)C)cc2)CC3=O)n1 (configuration not stated) | 102% (inactive) |
| Cc1nn(-c2ccccc2)c(NC(=O)c2cccs2)c(-c2ccc(Cl)cc2)c1=O | 101% (inactive) |
| COc1cc2c(cc1OC)CN(C(=O)c1ccc(S(=O)(=O)N3CCCCCC3)cc1)CC2 | 97% (inactive) |
| O=C(O)c1cccnc1NC1CCCC1 | 109% (inactive) |
| CCOC(=O)c1sc2nc(C)nc(SCC(N)=O)c2c1C | 102% (inactive) |
| O=C(NCCC1=CCCCC1)c1ccc(Cl)c([N+](=O)[O-])c1 | 105% (inactive) |
| CCOc1cc(C2C(C(=O)OC)=CN(C3CCCC3)C=C2C(=O)OC)cc(Br)c1O | 108% (inactive) |
| O=C(NCc1ccccc1Cl)NC(=O)c1csc([N+](=O)[O-])c1 | 104% (inactive) |

| Structure (SMILES) | binding response (% of control) |
| --- | --- |
| Cc1nn(-c2ccccc2)c(C)c1NC(=O)CCl | 95% (inactive) |
| CC(C)CC(=O)NC(=S)Nc1cc(C(=O)O)ccc1Cl | 102% (inactive) |
| CCCN(CCC)c1nc2c(C)cccn2c(=O)c1/C=C1/SC(=S)N(Cc2ccco2)C1=O | 85% (inactive) |
| Cc1ccc(N2C(=O)CC(N3CCSCC3)C2=O)c(C)c1 (configuration not stated) | 103% (inactive) |
| COCCN1C=C2C(=O)C(C)(OC(=O)C3CCCC3)C(=O)C=C2C=C1c1ccsc1 (configuration not stated) | 96% (inactive) |
| O=C(OCc1cc(Cl)ccc1OC(F)F)c1cccnc1 | 95% (inactive) |
| Cc1ccc(C(=O)NC(=S)Nc2ccc3[nH]c(=O)[nH]c3c2)cc1C | 101% (inactive) |
| C[C@H]1CCC(=O)N([C@H](CSc2ccccc2)Cc2ccccc2)CC1 | 111% (inactive) |
| O=c1c(/C=N/O)coc2ccc(Cl)cc12 | 100% (inactive) |
| O=C(NCCCN1CCCCCC1)C1CC(=O)N(C2CCCC2)C1 (configuration not stated) | 1% [inhibitor] (active) |
| O=C(COC(=O)CNC(=O)c1ccco1)Nc1ccc(F)cc1 | 98% (inactive) |
| NC(N)=N/N=C/c1ccc(OCc2ccc(Cl)cc2Cl)cc1 | 234% (active) |
| CC(C)c1ccc(C(=O)NCCCc2ccccc2)cc1 | 94% (inactive) |
| N=c1c2c(-c3ccccc3)c(-c3ccccc3)n(Cc3ccccc3)c2ncn1CCCO | 134% (inactive) |
| O=C(Nc1ccc(Cl)cn1)c1cnn2cccnc12 | 108% (inactive) |
| COc1ccc(-c2[nH]ncc2CN(C)Cc2c(C)n[nH]c2C)c(OC)c1 | 108% (inactive) |
| C/C=C/c1ccc(OCCCCN2CCC(C)CC2)c(OC)c1 | 109% (inactive) |
| Cc1[nH]c2ccc(S(N)(=O)=O)cc2c1C | 97% (inactive) |
| Cc1ccc2c(C)c(C(=O)N3CCN(c4ccncc4)CC3)oc2c1C | 161% (inactive) |
| COc1ccc(CNC(=O)C2CCN(S(C)(=O)=O)CC2)cc1 | 103% (inactive) |
| COc1cc(CC(=O)N/N=C/c2ccccc2)c([N+](=O)[O-])cc1OC | 99% (inactive) |
| CCc1nnc(NC(=O)c2sc3nc(C)cc(COC)c3c2N)s1 | 107% (inactive) |
| COc1cccc(OC)c1C(=O)Nc1ccc(Cc2ccncc2)cc1 | 100% (inactive) |

| Structure (SMILES) | binding response (% of control) |
| --- | --- |
| Cc1ccccc1OCC(=O)Nc1ccc(N2CCN(C(=O)C(C)C)CC2)c(Cl)c1 | 93% (inactive) |
| CCN(CC)C(=O)CC(c1ccc2c(c1)OCO2)c1c(OC)cc(OC)c2c(-c3ccccc3)cc(=O)oc12 (configuration not stated) | 99% (inactive) |
| CC1(C)OC(=O)N2CCc3ccccc3C21C (configuration not stated) | 101% (inactive) |
| CNC(C)C#Cc1ccc2sc3cc(OC)c(OC)cc3c(=O)c2c1 (configuration not stated) | 128% (inactive) |
| Cc1c(-c2ccccc2)cn2c1-c1ccc(C)n1CC2 | 93% (inactive) |
| CC1CCN(C2=NC(=O)/C(=C/c3cn[nH]c3-c3ccccc3)S2)CC1 | 94% (inactive) |
| CCNC(=O)CSc1nc(-c2ccccc2)cs1 | 99% (inactive) |
| c1ccc(Nc2nc(N3CCOCC3)c3ccccc3n2)cc1 | 124% (inactive) |
| COc1cccc(/C(C)=N/Nc2ncc(Cl)cc2Cl)c1 | 100% (inactive) |
| CCOc1ccc(S(=O)(=O)N(CC(=O)O)c2ccccc2)cc1 | 103% (inactive) |
| Cc1ccccc1C(=O)NNC(=O)CN1C(=O)c2ccccc2C1=O | 92% (inactive) |
| O=C(CC1SCCNC1=O)Nc1ccc(Cl)c(Cl)c1 (configuration not stated) | 104% (inactive) |
| O=C(NC1CCN(Cc2ccccc2)CC1)c1ccc(Oc2cc(Cl)cc(Cl)c2)o1 | 138% (inactive) |
| O=C(Nc1cccnc1)c1cc(Cl)ccc1Cl | 109% (inactive) |
| CCc1ccc(-c2nn(-c3ccccc3)cc2CSC(=N)N)cc1 | 210% (active) |
| CCOC(=O)c1c(Cc2ccc(Cl)cc2)c[nH]c1C | 105% (inactive) |
| Cc1cnc(NC(=O)Cn2cnc3c2c(=O)n(C)c(=O)n3C)s1 | 96% (inactive) |
| CCOC(=O)c1c(NC(=O)c2ccc(S(=O)(=O)N(C)CC3CCCO3)cc2)sc2c1CC(C)(C)NC2(C)C (configuration not stated) | 121% (inactive) |
| CCOC(=O)C(NS(=O)(=O)c1ccc(C)cc1)(C(F)(F)F)P(=O)(OCC(C)C)OCC(C)C (configuration not stated) | 90% (inactive) |
| O=C(O)CCCC(=O)Nc1ccc(Oc2cccc(C(F)(F)F)c2)nc1 | 106% (inactive) |
| CN(CC(=O)Nc1cccc(F)c1)CC(=O)Nc1cccc([N+](=O)[O-])c1 | 99% (inactive) |
| CCOC(=O)c1cc2occc2n1CC(=O)N1CCN(C(=O)c2ccco2)CC1 | 92% (inactive) |
| c1ccc2c(c1)C(=NC1CCCCC1)NC2=NC1CCCCC1 | 125% (inactive) |
